# Data reported in PubChem BioAssay (NCATS).
# Results filed as inconclusive are left out. Entries that show only a call come without a potency. Values without a mark were called inactive. The source made the active and inactive calls. Calls follow the shape of the dose curve; as a rule, active = well fitted curve in the direction sought with a large enough effect; inconclusive = small, poorly fitted or top-dose-only effect, or another doubt; inactive = no such curve, though single readings can be large; an effect the other way counts as inactive or inconclusive.
# Tests used:
# [1] = qHTS of pediatric cancer cell lines to identify multiple opportunities for drug repurposing: Confirmatory screen for OHS-50 cells (AID 1347128);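 also: compound exposure lasted 48 h at 37 degrees C; nearly all actives have a fitted effect of over 55% in size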
# Procedure, shortened: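 Cells (500-1,000/well) rested 5 h, then received compounds for 48 h; metabolically active cells were measured by CellTiter-Glo luminescence. Final concentrations spanned up to 46 µM (MIPE, 11-point) or 0.59 nM-46 µM (NPC, 8-point) in primary screens, 11-point in follow-ups.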
# [2] = qHTS of pediatric cancer cell lines to identify multiple opportunities for drug repurposing: Confirmatory screen for SK-N-SH cells (AID 1347129);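 also: cells exposed to compound for 48 h before viability read; nearly all actives have a fitted effect of over 60% in size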
# Source text: Drug repurposing or repositioning has been offered as a strategy for drug development in oncology programs. This approach has special potential for childhood cancers and other rare or orphan diseases, where the expected return on new drug development has been a disincentive to pharmaceuticals.
# In this project we exploit the poly-pharmacology of drugs to discover new indications via phenotypic screening of a panel of 19 well-characterized cell lines derived from solid tumors seen in children and adolescents. The goal is to identify approved drugs with previously unrecognized anticancer properties that has the potential to reveal new mechanisms and biological processes involved in carcinogenesis or drug resistance. We employed a titration-based paradigm (quantitative high-throughput screening or qHTS), where all compounds were tested at multiple concentrations for their effect on cell viability. Concentration-response curves (CRCs) were derived directly from the primary screen, and both potency and efficacy values were used to identify compounds with robust bioactivity profiles. We screened the NIH Chemical Genomics Center (NCGC) Pharmaceutical Collection (NPC) and Mechanism Interrogation Plate (MIPE) small molecule collections of approved and investigational compounds against these cell lines; and measured metabolically active cells after 48 hours of compound treatment as a proxy for cell viability.
# Assay Submitter: Nathalia J. Martinez, National Center for Advancing Translational Sciences, National Institutes of Health, Rockville, MD, USA; email: natalia.martinez@nih.gov
# [1] Shen, M et al. Quantitative high-throughput phenotypic screening of pediatric cancer cell lines identifies multiple opportunities for drug repurposing. Oncotarget 2017 Dec 19;9(4):4758-4772. PMID 29435139.
# The cells were obtained from University of North Carolina (UNC), Pediatric Preclinical Testing Program (PPT), and Coriell Institute (CI).
# qHTS cell viability assay:
# Cells were assayed in growth media at a density of 500-1,000 cells/well. Five microliters of cells were dispensed into 1,536-well, white, solid-bottom, TC-treated plates (Greiner Bio One) using a multidrop dispenser and incubated at 37 degrees C, 5% CO2, under a humidified atmosphere for 5 hours. Twenty-three nanoliters of compounds and controls (neutral control DMSO or positive control bortezomib at final concentration of 2.3 µM) were subsequently transferred by Kalypsys pintool. For primary screens, the MIPE collection was tested at 11-point dilutions (final concentrations range from 0.78 nM to 46 µM) and the NPC collection at 8-point dilutions (final concentrations range from 0.59 nM to 46 µM). Compounds tested in follow-up screens were assayed at 11-point dilutions. Cells were incubated for 48 hours, followed by addition of 3 µL of CellTiter-Glo (Promega). After a 15 min incubation at room temperature, samples were analyzed for luminescence intensity using a ViewLux High-throughput CCD imager equipped with clear filters.
# [3] = test system: Zika virus NS2B-NS3 protease (unlinked); assay: Optimization of GU AMC qHTS for Zika virus inhibitors: Unlinked NS2B-NS3 protease assay (AID 1347151); also: nearly all actives have a fitted effect of over 80% in size; also: potency is read from the fitted curve at half-maximal effect; as to activity change, negative = inhibition: series mostly up to about 52 µM
# Procedure, shortened: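 Noncovalent NS2B hydrophilic domain–NS3 protease complex (25 nM final) in 10 mM Tris-HCl pH 8.0, 0.01% Tween 20; AMC substrate, room temperature 15 min (~20% conversion); fluorescence change normalized, 4-parameter Hill fit.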
# [4] = target: N-terminal Xaa-Pro-Lys N-methyltransferase 1 (Homo sapiens) (UniProt Q9BV86); assay: qHTS Assay for Inhibitors of N-terminal methyltransferase 1 (NTMT1): LOPAC validation of the NTMT1 SAHH-coupled ThioGlo3 Assay (AID 1347143);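 also: SAH from peptide methylation measured as thiol fluorescence via SAHH coupling and ThioGlo3; nearly all actives have a fitted effect of over 70% in size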; also: potency is read from the fitted curve at half-maximal effect
# Chain of N-terminal Xaa-Pro-Lys N-methyltransferase 1 (Homo sapiens) (Q9BV86 whole entry, looked up): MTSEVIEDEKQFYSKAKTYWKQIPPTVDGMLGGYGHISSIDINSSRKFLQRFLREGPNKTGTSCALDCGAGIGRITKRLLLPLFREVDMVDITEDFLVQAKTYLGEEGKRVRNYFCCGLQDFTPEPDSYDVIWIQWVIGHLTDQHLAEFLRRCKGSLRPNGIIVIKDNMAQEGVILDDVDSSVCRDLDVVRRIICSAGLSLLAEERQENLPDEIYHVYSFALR
# Procedure, shortened: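 NTMT1 125nM + cpds (various conc.), 1 min RT; add SAM 100uM/SAHH 10uM/ThioGlo3 15uM (addition mix). SAHH-coupled thiol detection, Ex340/Em450, t0 and 30 min RT; signal normalized to background. LOPAC 1280-cpd pilot.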
# [5] = test system: Zika virus NS2B-NS3 protease; assay: Primary screen GU AMC qHTS for Zika virus inhibitors (AID 1347154); also: nearly all actives have a fitted effect of over 70% in size
# Procedure, shortened: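 Fluorogenic AMC-substrate cleavage by noncovalent NS2B-NS3 protease complex (25 nM, pH 8.0 Tris buffer with Tween 20) followed for 15 minutes at room temperature (~20% conversion). Percent inhibition from ex340/em450 signal change, fitted by 4-parameter Hill equation.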
# [6] = test system: Zika virus NS2B-NS3 protease (unlinked complex); assay: Primary screen GU Rhodamine qHTS for Zika virus inhibitors: Unlinked NS2B-NS3 protease assay (AID 1347159); also: nearly all actives have a fitted effect of over 60% in size
# Procedure, shortened: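 Buffer 10 mM Tris-HCl pH 8.0, 0.01% Tween 20. Unlinked protease 25 nM; compound preincubation 15 min, RT, protected from light. Substrate Rhod110, 1.5 microM; ~15% conversion in 15 min.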
structure (smiles),measurement,setting,value
O=C1N=C(O)CN1/N=C/c1ccc(-c2ccc([N+](=O)[O-])cc2)o1,outcome,[1],inactive
same,outcome,[2],inactive
same,Potency,[3],inactive
CCN(CC)CCNC(=O)c1cc(Cl)c(N)cc1OC,outcome,[1],inactive
same,outcome,[2],inactive
same,Potency,[4],inactive
same,Potency,[3],inactive
same,Potency,[5],inactive
same,Potency,[6],inactive
CN(C)CC[C@@H](c1ccc(Cl)cc1)c1ccccn1,Potency,[4],inactive
same,Potency,[3],inactive
same,Potency,[5],inactive
CC[C@H]1CN2CCc3cc(OC)c(OC)cc3[C@@H]2C[C@@H]1C[C@H]1NCCc2cc(OC)c(OC)cc21,Potency,[4],inactive
same,Potency,[3],inactive
same,Potency,[5],inactive
CNCC(O)c1ccc(O)c(O)c1 (configuration not stated),Potency,[4],inactive
same,Potency,[3],inactive
same,Potency,[5],inactive
Nc1cc(=O)[nH]c(N)n1,Potency,[4],inactive
same,Potency,[3],inactive
same,Potency,[5],inactive
C[C@H](NC(CCc1ccccc1)C(=O)O)C(=O)N1CCC[C@H]1C(=O)O (some centres not stated),Potency,[4],inactive
same,Potency,[3],inactive
same,Potency,[5],inactive
COCCOC(=O)C1=C(C)NC(C)=C(C(=O)OC/C=C/c2ccccc2)C1c1cccc([N+](=O)[O-])c1 (configuration not stated),Potency,[4],inactive
same,Potency,[3],inactive
same,Potency,[5],inactive
CC(C)c1c(C(=O)Nc2ccccc2)c(-c2ccccc2)c(-c2ccc(F)cc2)n1CC[C@@H](O)C[C@@H](O)CC(=O)O,Potency,[4],inactive
same,Potency,[3],inactive
same,Potency,[5],inactive
CN(C)CCC=C1c2ccccc2CCc2ccccc21,Potency,[4],inactive
same,Potency,[3],inactive
same,Potency,[5],inactive
C[C@](N)(Cc1ccc(O)cc1)C(=O)O,"activity change, negative = cytotoxic",[2],11.7% [at 5.03 µM]
same,Potency,[4],inactive
same,Potency,[3],inactive
same,"activity change, negative = inhibition",[5],-1.38% [at 4.99 µM]
CC(C)(C)c1onc(OCP(=O)(O)O)c1CC(N)C(=O)O (configuration not stated),Potency,[4],inactive
same,Potency,[3],inactive
CC(C)C(=O)c1c(C(C)C)nn2ccccc12,Potency,[4],inactive
same,Potency,[3],inactive
same,Potency,[5],inactive
NC(N)=NCCC[C@H](N)C(=O)O,Potency,[4],inactive
same,Potency,[3],inactive
same,Potency,[5],inactive
Cc1c(O)cccc1C(=O)N[C@@H](CSc1ccccc1)[C@H](O)CN1C[C@H]2CCCC[C@H]2C[C@H]1C(=O)NC(C)(C)C,Potency,[4],inactive
same,Potency,[3],inactive
same,Potency,[5],inactive
CNCCCC1c2ccccc2C=Cc2ccccc21,Potency,[4],56.2 µM (active)
same,Potency,[3],26.7 µM (active)
CCCCN(CCCC)CC(O)c1cc(Cl)cc2c1-c1ccc(Cl)cc1/C2=C/c1ccc(Cl)cc1 (configuration not stated),Potency,[4],inactive
same,Potency,[3],inactive
same,Potency,[5],inactive
C[C@@H]1C[C@H]2[C@@H]3C[C@H](F)C4=CC(=O)C=C[C@]4(C)[C@@]3(F)[C@@H](O)C[C@]2(C)[C@@]1(O)C(=O)CO,outcome,[1],inactive
same,outcome,[2],inactive
same,Potency,[5],inactive
same,Potency,[6],inactive
CC(CN1c2ccccc2Sc2ccccc21)N(C)C (configuration not stated),Potency,[4],50.1 µM (active)
same,Potency,[3],inactive
same,Potency,[5],inactive
C[C@]12CC[C@@H]3c4ccc(O)cc4CC[C@H]3[C@@H]1CCC2=O,Potency,[4],inactive
same,Potency,[3],inactive
same,Potency,[5],inactive
C[C@H]1O[C@@H](n2cc(F)c(=O)[nH]c2=O)[C@H](O)[C@@H]1O,Potency,[4],inactive
same,Potency,[3],inactive
same,Potency,[5],inactive
O=C1NC(=O)[C@@]2(CCOc3ccc(F)cc32)N1,Potency,[4],inactive
same,Potency,[3],inactive
same,Potency,[5],inactive
CNCCC(Oc1ccc(C(F)(F)F)cc1)c1ccccc1 (configuration not stated),Potency,[4],inactive
same,Potency,[3],inactive
same,Potency,[5],inactive
CC(CN(C)C)CN1c2ccccc2CCc2ccccc21 (configuration not stated),Potency,[4],inactive
same,Potency,[3],inactive
same,Potency,[5],inactive
COc1ccc(Cl)cc1C(=O)NCCc1ccc(S(=O)(=O)NC(=O)NC2CCCCC2)cc1,Potency,[4],inactive
same,Potency,[3],inactive
same,Potency,[5],inactive
CC(=O)OCC(=O)[C@@]1(O)CC[C@H]2[C@@H]3CCC4=CC(=O)CC[C@]4(C)[C@H]3C(=O)C[C@@]21C,Potency,[4],inactive
same,Potency,[3],inactive
same,Potency,[5],inactive
CC1=C(CC(=O)O)c2cc(F)ccc2/C1=C\c1ccc(S(C)(=O)=O)cc1,Potency,[4],inactive
same,Potency,[3],inactive
same,Potency,[5],inactive
COC(=O)C1=C(C)NC(C)=C(C(=O)OC)C1c1ccccc1[N+](=O)[O-],Potency,[4],12.6 µM (active)
same,Potency,[3],inactive
same,Potency,[5],inactive
CCCCc1ncc(/C=C(\Cc2cccs2)C(=O)O)n1Cc1ccc(C(=O)O)cc1,Potency,[4],inactive
same,Potency,[3],inactive
same,Potency,[5],inactive
same,Potency,[6],inactive
CCCn1cnc2c1c(=O)n(CCCCC(C)=O)c(=O)n2C,Potency,[4],inactive
same,Potency,[3],inactive
same,Potency,[5],inactive
NC(=O)c1ncn([C@@H]2O[C@H](CO)[C@@H](O)[C@H]2O)n1,Potency,[4],inactive
same,Potency,[3],inactive
same,Potency,[5],inactive
